Source: the supplement of paper PMC11732987, “Enantioselective OTUD7B fragment discovery through chemoproteomics screening and high-throughput optimisation” (Communications Chemistry, 2025)

What was measured:
Test in all cases: log2 ratio of Biotin-Ahx-Ub-VS probe labelling (fragment/DMSO); higher = less target engagement (more negative = stronger competition), active = hit call of the paper (q ≤ 0.05, log2 ratio ≤ -1)
Conditions in all cases: compound concentration: 200 uM; treatment time: 3 h
OTUD6B = target: T1, OTUD6B (UniProt Q8N6M0)
T1 sequence (whole entry): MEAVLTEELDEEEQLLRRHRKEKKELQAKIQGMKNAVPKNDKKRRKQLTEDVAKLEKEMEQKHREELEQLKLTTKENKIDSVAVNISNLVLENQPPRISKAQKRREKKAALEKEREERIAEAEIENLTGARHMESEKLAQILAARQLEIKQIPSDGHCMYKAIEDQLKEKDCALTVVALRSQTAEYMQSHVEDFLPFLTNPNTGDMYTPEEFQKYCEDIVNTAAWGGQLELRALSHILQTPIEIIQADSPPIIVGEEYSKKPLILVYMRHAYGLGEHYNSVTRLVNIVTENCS
Summary of the method: (§1)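 Lysate from HEK293T cells, 495 µg per sample in Tris/CHAPS/IGEPAL buffer with protease inhibitors, was treated for 3 h in triplicate with fragment at 200 µM or vehicle. Biotin-Ahx-Ub-VS was next added at 0.5 µM final for 1 h. The labelled DUBs were enriched with NeutrAvidin, digested with LysC and trypsin, and run by diaPASEF LC-MS/MS, with values given as average log2 fragment/vehicle ratios by unpaired t-test on global-median-normalised Spectronaut quantities of proteins with ≥2 unique peptides.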

OTUD7B = target: T2, OTUD7B (UniProt Q6GQQ9)
T2 sequence (whole entry): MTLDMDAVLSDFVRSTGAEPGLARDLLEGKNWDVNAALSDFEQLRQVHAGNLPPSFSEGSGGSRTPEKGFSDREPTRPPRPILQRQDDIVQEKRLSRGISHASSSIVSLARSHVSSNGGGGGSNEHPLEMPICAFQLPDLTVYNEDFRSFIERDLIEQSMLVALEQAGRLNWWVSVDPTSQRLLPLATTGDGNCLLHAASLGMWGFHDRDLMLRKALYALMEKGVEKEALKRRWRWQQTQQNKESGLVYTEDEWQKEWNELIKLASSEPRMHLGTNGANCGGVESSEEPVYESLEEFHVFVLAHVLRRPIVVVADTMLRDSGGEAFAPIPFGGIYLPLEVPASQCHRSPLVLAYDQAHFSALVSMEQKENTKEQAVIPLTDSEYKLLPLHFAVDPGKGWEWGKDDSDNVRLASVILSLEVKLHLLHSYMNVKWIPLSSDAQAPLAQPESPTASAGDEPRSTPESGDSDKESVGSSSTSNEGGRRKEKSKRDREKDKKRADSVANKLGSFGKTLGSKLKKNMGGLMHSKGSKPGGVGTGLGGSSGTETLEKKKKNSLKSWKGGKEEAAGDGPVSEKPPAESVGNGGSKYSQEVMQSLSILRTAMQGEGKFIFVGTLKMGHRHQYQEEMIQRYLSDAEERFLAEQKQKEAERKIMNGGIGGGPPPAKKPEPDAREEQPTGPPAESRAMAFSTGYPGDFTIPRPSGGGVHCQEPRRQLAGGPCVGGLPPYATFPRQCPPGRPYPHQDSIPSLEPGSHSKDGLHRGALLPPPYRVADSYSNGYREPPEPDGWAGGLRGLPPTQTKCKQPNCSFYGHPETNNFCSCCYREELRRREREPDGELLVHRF
Summary of the method: as §1

PRPF8 = PRPF8 (UniProt Q6P2Q9)
Summary of the method: as §1

PSMD7 = target: T3, PSMD7 (UniProt P51665)
T3 sequence (whole entry): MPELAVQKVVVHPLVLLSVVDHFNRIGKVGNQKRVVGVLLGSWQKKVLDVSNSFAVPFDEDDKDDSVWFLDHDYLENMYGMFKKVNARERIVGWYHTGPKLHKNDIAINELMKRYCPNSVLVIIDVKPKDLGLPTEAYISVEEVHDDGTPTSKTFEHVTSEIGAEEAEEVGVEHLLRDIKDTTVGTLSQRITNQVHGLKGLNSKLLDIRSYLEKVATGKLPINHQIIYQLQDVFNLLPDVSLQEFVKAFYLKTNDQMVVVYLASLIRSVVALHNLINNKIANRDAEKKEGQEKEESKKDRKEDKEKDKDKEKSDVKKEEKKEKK
Summary of the method: as §1

UCHL1 = UCHL1 (UniProt P09936)
UCHL1, sequence (P09936 whole entry, looked up): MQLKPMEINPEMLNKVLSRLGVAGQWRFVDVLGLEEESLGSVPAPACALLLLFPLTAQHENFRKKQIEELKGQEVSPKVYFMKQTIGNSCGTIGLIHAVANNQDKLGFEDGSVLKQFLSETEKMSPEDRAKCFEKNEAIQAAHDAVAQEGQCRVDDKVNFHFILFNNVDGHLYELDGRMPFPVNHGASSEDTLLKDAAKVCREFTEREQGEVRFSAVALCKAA
Summary of the method: as §1

UCHL3 = target: T4, UCHL3 (UniProt P15374)
T4 sequence (whole entry): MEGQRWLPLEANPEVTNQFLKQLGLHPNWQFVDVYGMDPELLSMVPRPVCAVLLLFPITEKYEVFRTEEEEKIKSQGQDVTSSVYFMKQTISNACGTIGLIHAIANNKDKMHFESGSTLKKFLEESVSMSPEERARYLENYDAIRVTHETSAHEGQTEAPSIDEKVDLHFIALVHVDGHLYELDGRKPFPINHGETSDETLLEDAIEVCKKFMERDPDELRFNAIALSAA
Summary of the method: as §1

UCHL5 = target: T5, UCHL5 (UniProt Q9Y5K5)
T5 sequence (whole entry): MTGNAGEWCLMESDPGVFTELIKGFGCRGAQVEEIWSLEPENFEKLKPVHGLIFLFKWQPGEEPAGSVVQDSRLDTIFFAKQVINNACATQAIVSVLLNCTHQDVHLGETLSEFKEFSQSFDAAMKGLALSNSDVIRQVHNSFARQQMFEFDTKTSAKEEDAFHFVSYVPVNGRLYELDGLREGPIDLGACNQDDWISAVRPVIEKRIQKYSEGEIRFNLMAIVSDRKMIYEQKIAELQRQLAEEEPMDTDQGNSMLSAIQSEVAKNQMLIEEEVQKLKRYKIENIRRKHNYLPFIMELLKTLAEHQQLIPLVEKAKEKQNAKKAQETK
Summary of the method: as §1

USP10 = USP10 (UniProt Q14694)
USP10, sequence (Q14694 whole entry): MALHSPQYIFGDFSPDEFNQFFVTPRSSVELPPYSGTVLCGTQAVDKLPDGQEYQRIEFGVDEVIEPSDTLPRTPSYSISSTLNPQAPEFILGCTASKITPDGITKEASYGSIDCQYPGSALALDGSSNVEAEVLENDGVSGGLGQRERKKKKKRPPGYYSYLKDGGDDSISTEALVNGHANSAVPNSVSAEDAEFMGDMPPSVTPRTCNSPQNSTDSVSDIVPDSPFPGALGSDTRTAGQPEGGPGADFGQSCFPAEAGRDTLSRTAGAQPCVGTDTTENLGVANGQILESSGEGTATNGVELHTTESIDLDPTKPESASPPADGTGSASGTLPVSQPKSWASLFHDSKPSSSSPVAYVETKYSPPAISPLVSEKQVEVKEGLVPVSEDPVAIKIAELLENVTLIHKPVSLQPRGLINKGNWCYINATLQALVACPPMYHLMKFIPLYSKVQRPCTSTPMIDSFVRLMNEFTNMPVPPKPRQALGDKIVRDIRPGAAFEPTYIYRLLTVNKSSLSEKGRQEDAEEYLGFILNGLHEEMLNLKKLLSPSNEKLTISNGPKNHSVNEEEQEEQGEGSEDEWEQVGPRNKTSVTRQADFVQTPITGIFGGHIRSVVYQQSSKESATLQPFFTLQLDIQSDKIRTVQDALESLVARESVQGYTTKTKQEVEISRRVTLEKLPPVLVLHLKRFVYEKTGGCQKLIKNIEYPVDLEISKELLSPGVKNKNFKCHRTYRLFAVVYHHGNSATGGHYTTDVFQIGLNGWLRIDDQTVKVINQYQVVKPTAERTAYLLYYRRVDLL
Summary of the method: as §1

USP15 = target: T6, USP15 (UniProt Q9Y4E8)
T6 sequence (whole entry): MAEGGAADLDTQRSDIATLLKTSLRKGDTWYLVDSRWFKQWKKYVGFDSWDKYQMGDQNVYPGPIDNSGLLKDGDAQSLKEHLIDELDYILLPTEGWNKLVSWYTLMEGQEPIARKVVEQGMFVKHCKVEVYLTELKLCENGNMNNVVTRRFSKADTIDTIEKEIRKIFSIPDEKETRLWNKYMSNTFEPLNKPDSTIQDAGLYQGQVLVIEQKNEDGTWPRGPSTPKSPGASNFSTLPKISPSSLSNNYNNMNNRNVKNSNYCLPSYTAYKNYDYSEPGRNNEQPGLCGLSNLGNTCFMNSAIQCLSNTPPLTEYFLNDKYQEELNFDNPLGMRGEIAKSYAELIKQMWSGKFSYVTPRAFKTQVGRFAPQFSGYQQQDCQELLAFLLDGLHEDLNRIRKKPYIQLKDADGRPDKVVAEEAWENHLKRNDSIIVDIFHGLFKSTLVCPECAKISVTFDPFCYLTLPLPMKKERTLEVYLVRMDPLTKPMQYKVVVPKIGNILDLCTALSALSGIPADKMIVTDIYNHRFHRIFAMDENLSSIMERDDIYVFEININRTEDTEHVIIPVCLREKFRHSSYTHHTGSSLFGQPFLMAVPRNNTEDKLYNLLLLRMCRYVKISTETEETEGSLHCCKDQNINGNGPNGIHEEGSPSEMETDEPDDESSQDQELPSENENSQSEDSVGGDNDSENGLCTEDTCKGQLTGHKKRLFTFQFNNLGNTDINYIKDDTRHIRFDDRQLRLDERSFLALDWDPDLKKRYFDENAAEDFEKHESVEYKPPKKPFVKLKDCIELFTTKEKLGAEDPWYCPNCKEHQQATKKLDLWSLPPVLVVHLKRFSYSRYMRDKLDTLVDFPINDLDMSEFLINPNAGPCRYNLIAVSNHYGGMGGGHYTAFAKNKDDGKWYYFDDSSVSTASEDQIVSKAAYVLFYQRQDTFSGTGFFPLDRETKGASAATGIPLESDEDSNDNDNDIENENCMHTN
Summary of the method: as §1

USP16 = USP16 (UniProt Q9Y5T5)
USP16, sequence (Q9Y5T5 whole entry, looked up): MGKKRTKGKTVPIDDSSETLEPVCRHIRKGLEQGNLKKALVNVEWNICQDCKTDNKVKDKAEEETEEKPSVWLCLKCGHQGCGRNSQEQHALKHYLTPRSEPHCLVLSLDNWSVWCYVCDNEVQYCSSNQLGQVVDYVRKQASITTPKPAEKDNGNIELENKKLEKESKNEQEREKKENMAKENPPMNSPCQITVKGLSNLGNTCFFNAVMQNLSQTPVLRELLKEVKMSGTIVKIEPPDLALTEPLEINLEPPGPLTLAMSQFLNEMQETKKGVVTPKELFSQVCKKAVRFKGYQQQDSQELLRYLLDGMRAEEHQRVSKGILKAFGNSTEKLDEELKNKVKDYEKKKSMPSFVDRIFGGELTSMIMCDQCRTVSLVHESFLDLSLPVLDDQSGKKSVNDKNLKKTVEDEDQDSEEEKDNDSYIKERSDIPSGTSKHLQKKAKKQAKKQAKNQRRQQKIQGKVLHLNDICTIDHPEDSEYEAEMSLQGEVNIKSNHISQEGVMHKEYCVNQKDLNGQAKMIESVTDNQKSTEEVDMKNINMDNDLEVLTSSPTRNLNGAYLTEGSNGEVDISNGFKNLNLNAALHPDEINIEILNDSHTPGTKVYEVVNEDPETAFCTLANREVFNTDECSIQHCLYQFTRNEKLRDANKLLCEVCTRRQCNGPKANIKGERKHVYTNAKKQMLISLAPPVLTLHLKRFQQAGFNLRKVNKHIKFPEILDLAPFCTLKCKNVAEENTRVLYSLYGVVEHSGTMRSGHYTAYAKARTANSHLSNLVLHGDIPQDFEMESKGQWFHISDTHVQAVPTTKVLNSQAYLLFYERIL
Summary of the method: as §1

Measured: log2 ratio of Biotin-Ahx-Ub-VS probe labelling

Cc1ccc(CN(CCO)C(=O)CCl)cc1
inactive: OTUD6B -0.389 | PRPF8 0.0652 | PSMD7 -0.47 | UCHL3 0.0861 | UCHL5 -0.52 | USP10 -0.0725 | USP15 -0.384 | USP16 0.361
active: OTUD7B -1.14 | UCHL1 -1.56
